# Results reported in PubChem BioAssay AID743266 (National Center for Advancing Translational Sciences (NCATS), 2014).
# Values joined by “and” are separate entries in the source; they are usually repeats but may differ in a detail not shown here. Equal values may be shown once. Hit rate of the full screen: of about 410,000 compounds, about 310 (0.076%) were called active. Where a call stands in place of a potency, no number is given. Not shown: some 2% with an inconclusive outcome. Calls follow the shape of the dose curve; as a rule, active = well fitted activation curve with a large enough effect; inconclusive = small, poorly fitted or top-dose-only effect, or another doubt; inactive = no such curve, though single readings can be large or run the other way. Many of the other results were omitted from the sample, so actives are more common in it than they were. The source holds several records for some structures; these can differ, active in one and inactive in another.
# Target: Parathyroid hormone/parathyroid hormone-related peptide receptor (Homo sapiens) (UniProt Q03431)
# Sequence (Q03431 whole entry, looked up): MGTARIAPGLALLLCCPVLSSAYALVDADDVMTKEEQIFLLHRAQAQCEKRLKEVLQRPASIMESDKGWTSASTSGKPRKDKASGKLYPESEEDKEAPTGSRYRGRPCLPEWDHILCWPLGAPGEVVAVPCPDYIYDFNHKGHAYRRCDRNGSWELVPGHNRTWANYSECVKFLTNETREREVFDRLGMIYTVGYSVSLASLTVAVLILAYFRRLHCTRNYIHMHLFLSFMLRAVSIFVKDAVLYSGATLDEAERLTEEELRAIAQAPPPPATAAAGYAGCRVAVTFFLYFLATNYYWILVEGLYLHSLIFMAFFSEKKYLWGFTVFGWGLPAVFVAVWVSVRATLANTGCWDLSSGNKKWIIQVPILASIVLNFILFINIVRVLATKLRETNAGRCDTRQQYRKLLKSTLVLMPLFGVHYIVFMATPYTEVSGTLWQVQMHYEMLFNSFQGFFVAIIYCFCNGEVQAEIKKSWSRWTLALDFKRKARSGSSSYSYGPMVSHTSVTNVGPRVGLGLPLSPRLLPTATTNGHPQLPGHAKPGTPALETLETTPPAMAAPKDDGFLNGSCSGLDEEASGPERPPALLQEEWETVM
# Experiment: qHTS for PTHR1 Agonists: Primary Screen; also: nearly all actives have a fitted effect of over 55% in size
# Conditions: HEK293 GP2 PTHR1 cells, GloSensor cAMP luminescence, 1 h; series mostly up to 115 µM
# Excerpt: The goal of the proposed studies is to discover new compounds that act as potent agonists on the parathyroid hormone receptor type-1 (PTHR1). The PTHR1 plays critical roles in maintaining blood calcium and phosphate levels, as well as in controlling bone remodeling. PTHR1 agonists could thus be useful for treating diseases such as hypoparathyroidism and osteoporosis. In the former disease, an agonist drug would help maintain normal blood calcium and phosphate levels under conditions of parathyroid hormone deficiency. In the latter disease, an agonist drug would stimulate new bone formation and thus reduce the risk of fracture, under conditions of bone fragility, as occurs in aging.
# To that end, we performed a quantitative high-throughput screening (qHTS) of the Molecular Libraries Probe Centers Network (MLPCN) compound libraries at the NIH Chemical Genomics Center (NCGC) for the parathyroid hormone receptor type-1 (PTHR1) using a unique HEK-293-derived cell line (GP2) that expresses the PTHR1 and a glosensor cAMP reporter construct.
# NIH Molecular Libraries Probe Production Centers Network [MLPCN]
# NIH Chemical Genomics Center [NCGC]
# Assay Submitter (PI): Thomas Gardella, Massachusetts General Hospital
# 4 microL are dispensed into a 1536-well micro plate to yield 3,000 cells/well. The plates are then incubated overnight, after which 4 microL of 0.5 mM of BIoTium Luciferin plus 0.5 mM IBMX are added. They are then incubated at 37 degree for one hour before 23 nL of compounds are added through pinning and then incubated at 37 degree again for another hour. After the plates are kept at room temperature for 15 min before they are read on the ViewLux to measure luminescence.
# Potency is read from the fitted curve at half-maximal effect.
row,SMILES,Potency
1,O=C(NC1CCCCC1)c1ccc(Cn2c(SCc3ccccc3)nc3cccnc32)cc1,inactive
2,CCOC(=O)c1c(C)[nH]c(CCC(=O)NCCCN2CCN(c3cccc(Cl)c3)CC2)c1C,inactive
3,Cc1nc(SCC(=O)Nc2ccc(C(=O)O)cc2)n[nH]1,inactive
4,COc1ccc(CNc2nc(-c3ccc(Cl)cc3)nn2C(=O)c2ccccc2)cc1,inactive
5,COc1ccc(CCNC(=O)c2nn(C)c3c2CSc2ccccc2-3)cc1OC,inactive
6,COc1ccccc1CNc1ccc(-c2nc(-c3ccccc3C)no2)cc1[N+](=O)[O-],inactive
7,CCN(C(=O)Cn1c(=O)nc(-c2ccccc2)c2cc(Cl)ccc21)c1cccc(C)c1,inactive
8,COc1ccc(OC)c(CNC(=O)CN2C(=O)CCn3nc(-c4cn(C)c5ccccc45)cc32)c1,inactive
9,O=C(Cn1nc(C(F)(F)F)c2c1CCCC2)Nc1ccc(Cl)cc1,inactive
10,Cc1ccc(CNC(=O)CCC(=O)N2Cc3ccccc3Oc3ncccc32)cc1,inactive
11,CCOc1ccc(-c2cc(C)n3nc(C(=O)Nc4ccc(C)c(C)c4)cc3n2)cc1,inactive
12,COc1cc(C(=O)NCCS(=O)(=O)N2CCN(c3ccccc3)CC2)cc(OC)c1OC,inactive
13,CCc1nc2sc3c(Cl)ncnc3c2c2c1CCCC2,inactive
14,O=C(Nc1ccc2nc(SCC(=O)N3CCc4ccccc43)sc2c1)c1ccccc1F,inactive
15,Cc1nn2c(=O)cc(COC(=O)CNC(=O)c3ccc(F)cc3)nc2s1,inactive
16,CCOc1ccccc1CNC(=O)c1ccc(-n2c(C)cc3c2CCC(C)C3)cc1 (stereo not given),inactive
17,Cc1c(C(=O)NCc2ccccc2Br)oc2ccc3c(c12)C(=O)CC(C)(C)O3,inactive
18,CC(C)Cn1c(C2CC(=O)N(c3ccccc3Cl)C2)nc2ccccc21 (stereo not given),inactive
19,Fc1ccc(-n2ncc3c(Nc4ccc(Oc5ccccc5)cc4)ncnc32)cc1,inactive
20,Cc1ccccc1-c1nc(SCC(=O)N(C)c2ccccc2)c2c(=O)n(C)c(=O)n(C)c2n1,inactive
21,Cc1c(NC(=O)c2cc(=O)c3ccccc3o2)c(=O)n(-c2ccccc2)n1C,inactive
22,COc1ccc(S(=O)(=O)N2CCN(c3ccc(F)cc3)CC2)cc1-c1noc(C)n1,inactive
23,CCCCC12CN3CC(C)(CN(C1)C3c1ccc(O)c(OC)c1)C2=O (stereo not given),inactive
24,Cc1oc2ncnc(N3CCCCC3)c2c1C(=O)N1CCN(c2cccc(Cl)c2)CC1,inactive

row,SMILES,Potency
1,C=Cc1ccc(Cn2c(C(=O)O)c(CNC3CCCC3)c3ccc(C)cc32)cc1,inactive
2,COc1ccccc1CNC(=O)CS(=O)(=O)c1cccc2nsnc12,inactive
3,COc1ccc(OC)c(-n2nnc(-c3nc(-c4cc(OC)c(OC)c(OC)c4)no3)c2C)c1,inactive
4,Cc1ccc(Cn2c(=O)n(-c3ccc(C)cc3)c(=O)c3c2c2cc(C)ccc2n3C)cc1,inactive
5,CCOC(=O)C1CCN(c2ncnc3c2c(-c2ccccc2)cn3-c2cccc(C)c2)CC1,inactive
6,COc1ccc(OC)c(NC(=O)CN2CCCN(Cc3cc(C)ccc3C)S2(=O)=O)c1,inactive
7,COc1ccc(C2c3c(oc4ccccc4c3=O)C(=O)N2Cc2ccc3c(c2)OCO3)cc1 (stereo not given),inactive
8,Cc1ccc(C)c(N2CCN(S(=O)(=O)c3ccc4c(c3)C(C(C)C)C(=O)N4)CC2)c1 (stereo not given),inactive
9,Cc1cc(OCC(=O)Nc2ncn[nH]2)c(C)c(C)c1Br,inactive
10,CC1CCN(S(=O)(=O)c2ccc3c(c2)N(CC(=O)NCCc2ccccc2)C(=O)CO3)CC1,inactive
11,CCOc1ccc(CNCc2c(C(=O)O)c(C)n(Cc3cccc(OC)c3)c2C)cc1OC,inactive
12,Cc1cccc(C)c1-n1ncc(C(=O)NCCCN2CCCCC2)c1C1CCN(C(=O)OC(C)(C)C)CC1,14.1 µM (active)
13,COc1ccccc1CN1CCC(CNC(=O)c2cnn(-c3cccc(Cl)c3)c2C2CCN(C(=O)OC(C)(C)C)CC2)CC1,inactive
14,CCCn1c2ccccc2c2cnn(CC(=O)NCC3CCN(Cc4ccc(C)cc4)CC3)c(=O)c21,inactive
15,CCCCN(CC)CCCNC(=O)c1nn(C)c2c1CS(=O)(=O)c1ccccc1-2,inactive
16,CCC1CCCCN1CCCNC(=O)c1cc2c(Cl)nc3ccccc3c2s1 (stereo not given),inactive and 25.1 µM (active)
17,COc1cccc(CNC(=O)CCC(=O)N2CC3CCCN3c3ccccc32)c1 (stereo not given),inactive
18,Cc1ccc(C)c(NC(=O)Cn2ccn(-c3ccc(F)cc3)c(=O)c2=O)c1,inactive
19,COc1ccc(C)cc1NC(=O)C(=O)NCCc1sc(-c2cccc(C)c2)nc1C,inactive
20,COc1ccc(CCNc2nc3c(-c4cccc(F)c4)nnn3c3ccccc23)cc1OC,inactive
21,CCC(=O)N1CCc2cc(CNC(=O)Nc3ccccc3Cl)ccc21,inactive
22,Cc1ccc(C)n1-c1nnc(N2CCC(C(=O)NCc3ccccc3Cl)CC2)s1,inactive
23,CN1CCN(C(CNC(=O)c2ccccc2F)c2ccc3c(c2)OCO3)CC1 (stereo not given),inactive
24,Cc1oc2ccc(O)c(CN3CCOCC3)c2c1C(=O)Nc1cccc(Cl)c1C,inactive

row,SMILES,Potency
1,Cc1ccc(-c2nc3cccc(C)n3c2Nc2ccc3c(c2)OCCO3)cc1,inactive
2,COc1cc(Cl)c(NC(=O)C(NS(=O)(=O)c2cccs2)C(C)C)c(OC)c1 (stereo not given),inactive
3,Cc1ccc(C(=O)Nc2c(C(=O)NC(C)(C)C)oc3ccccc23)cc1,inactive
4,CCOc1ccc(C(=O)c2cn(Cc3ccccc3OC)c3ccc(F)cc3c2=O)cc1,inactive
5,CSc1ccc(CCNC(=O)c2cnn(-c3ccccc3)c2-n2cccc2)cc1,inactive
6,CCC(=O)N1CCc2cc(S(=O)(=O)NC(Cc3ccccc3)C(=O)NCc3ccccc3)ccc21 (stereo not given),inactive
7,CCc1cccc(C)c1NS(=O)(=O)c1ccc(-c2cc(C)no2)s1,inactive
8,Cc1ccn2c(Nc3ccc4c(c3)OCCO4)c(-c3ccc(C)s3)nc2c1,inactive
9,CCN(CC)c1ccc(NC(=O)Cn2nc3c(cc2=O)CCCC3)c(C)c1,inactive
10,COc1ccccc1N1CCN(CCCNC(=O)c2cnn(-c3ccccc3Cl)c2C2CCN(C(=O)OC(C)(C)C)CC2)CC1,inactive
11,COC(=O)c1ccc(NC(=O)CCc2c(C)nc3c(c(C)nn3-c3ccc(C)cc3)c2C)cc1,inactive
12,Cc1ccccc1NC(=O)Cn1cc(C(=O)c2cccs2)c2ccccc21,inactive
13,COc1ccc(Cn2ccnc2SCC(=O)Nc2ccc3c(c2)OCO3)cc1,inactive
14,Cc1c(Cl)cccc1NC(=O)N1CCN(C(=O)c2nsc3ccccc23)CC1,inactive
15,Cc1nc2ccn(Cc3cccnc3)c(=O)c2cc1C(=O)N1CCN(c2ccccc2F)CC1,inactive
16,Cc1oc2ccc(O)c(CN3CCCCC3)c2c1C(=O)Nc1cccc(C(F)(F)F)c1,inactive
17,CCC(C)c1ccc2oc(-c3ccc(NC(=O)c4cc5ccccc5o4)cc3)nc2c1 (stereo not given),inactive
18,Cc1cc(C)cc(NC(=O)Cn2c(=O)c3ccccc3n3nncc23)c1,inactive
19,O=S(=O)(NCCS(=O)(=O)N1CCN(c2ccccc2)CC1)c1ccc(Cl)cc1,inactive
20,CCCCC(=O)OC1=CN(Cc2ccccc2)S(=O)(=O)c2ccccc21,inactive
21,CCOc1ccc(OCC)c(NC(=O)c2c(C)nn(-c3ccccc3)c2-n2cccc2)c1,inactive
22,Cc1ccc(NC(=O)CSc2nc3c(c(=O)[nH]2)CN(Cc2ccc4c(c2)OCO4)CC3)cc1C,inactive
23,Cc1cc(C)c(NC(=O)CSc2nc3nccnc3c(=O)n2CCc2c[nH]c3ccccc23)c(C)c1,inactive
24,Cc1cc(C)cc(NC(=O)Cn2nc(N3CCN(c4ccccc4)CC3)ccc2=O)c1,inactive

row,SMILES,Potency
1,COc1ccccc1-c1cc2nc(C)c(CCC(=O)NC3CCCCC3)c(C)n2n1,inactive
2,CCN(CC)S(=O)(=O)c1ccc2c(c1)N(CC(=O)NCc1ccccc1)C(=O)CS2,inactive
3,CCCC(=O)N1CCN(c2nc3c(OC)ccc(C)c3s2)CC1,inactive
4,COc1ccc(N2CCN(Cc3nc4c(c(=O)[nH]c(=O)n4C)n3Cc3ccc(Cl)cc3)CC2)cc1,inactive
5,CSc1nn(Cc2cccc(C)c2)c(N)c1S(=O)(=O)c1ccccc1,inactive
6,COc1cccc(CNC(=O)C2CCN(S(=O)(=O)c3ccc4c(ccn4C)c3)CC2)c1,inactive
7,COc1ccccc1NC(=O)C(=O)c1cc(C)n(-c2ccccc2F)c1C,inactive
8,CCOc1cc(C2C(C(=O)Nc3ccc(OC)cc3)=C(C)Nc3nc(SC)nn32)ccc1O (stereo not given),inactive
9,CCn1c(=O)c2cc(C(=O)NCCc3ccc(Cl)cc3)sc2c2ccccc21,inactive
10,CCN(CC)S(=O)(=O)c1ccc2c(c1)nc(CN(C)C(=O)Nc1ccc(Cl)cc1)n2C,inactive
11,O=C(NCCc1ccccc1)C(=O)NCC(c1ccco1)S(=O)(=O)c1ccccc1 (stereo not given),inactive
12,CCOC(=O)c1ccccc1NC(=O)c1sc2nc(-c3ccc(F)cc3)cn2c1C,inactive
13,CCOC(=O)N1CCc2c(sc3c2C(=O)NC(c2ccccc2F)N3)C1 (stereo not given),inactive
14,COC(=O)c1c(NC(=O)c2cc(=O)c3c(C)cc(C)cc3o2)sc2c1CCCC2,inactive
15,CCOc1cc(CNC(=O)c2sc3ncnc(N(C)C4CCCCC4)c3c2C)ccc1OC,inactive
16,O=C(CCS(=O)(=O)c1cc(Br)cc2c1N(C(=O)C1CC1)CC2)Nc1ccc(C(F)(F)F)cc1,inactive
17,CCOC(=O)c1c(S(=O)(=O)N2CCCC(C(=O)NCc3ccc(F)cc3)C2)c(C)n(CC)c1C (stereo not given),inactive
18,CN(C)Cc1c(O)ccc2c(=O)c(-c3ccccc3Cl)coc12,inactive
19,CCCS(=O)(=O)N1CCC(n2c(C(F)(F)F)nc3cccnc32)CC1,inactive
20,COc1cc(NC(=O)c2nc3ccccc3nc2C)cc(OC)c1OC,inactive
21,CCCn1c2ccccc2c2cnn(CC(=O)N(C)c3ccccc3CC)c(=O)c21,inactive
22,COc1ccc(NC(=O)C2CCN(c3ccc(Sc4ccc(C)cc4)nn3)CC2)c(OC)c1,inactive
23,CCc1nc2c(cnn2-c2ccc(C)cc2)c(=O)n1-c1ccc(C)cc1,inactive
